# PubChem BioAssay (NCATS)
# Results filed as inconclusive are left out. Where a call stands in place of a potency, no number is given. Activity calls are given as the source filed them. Calls come from the whole dose curve; as a rule, active = well fitted curve in the direction sought with a large enough effect; inconclusive = small, poorly fitted or top-dose-only effect, or another doubt; inactive = no such curve, though single readings can be large; an effect the other way counts as inactive or inconclusive.
# Assay: Cellular Toxicity (caspase-3) HepG2 (AID 654);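 note: cells exposed to compound for 16 hours before reading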
# Settings: HepG2 caspase-3 activation, luminescence; series mostly up to 92.2 µM
# In short: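 Luminescent Caspase-Glo 3/7 readout after 16 hr compound exposure of human hepatocellular carcinoma HepG2 cells at 37 °C; qHTS concentration-response, normalized DMSO = 0%, 100 uM tamoxifen = 100%; AC50 by standard Hill equation.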
row,SMILES,Potency
1,FC(F)(F)c1cccc(Cl)c1,inactive
2,O=Nc1ccc(NO)cc1,inactive
3,CC(=O)Nc1ccc(C)cc1,inactive
4,C=Cc1ccccn1,inactive
5,CCNc1ccccc1,inactive
6,Cc1ccccc1Br,inactive
7,O=C(O)CNC(=O)c1ccc([N+](=O)[O-])cc1,inactive
8,C=C(C)C(=O)OCC(C)C,inactive
9,C[C@@H]1CC2(OC[C@]3(C)O[C@H]23)O[C@H]2C[C@@]3(C)[C@@H]4CC[C@H]5C(C)(C)C(O[C@@H]6OC[C@@H](O)[C@H](O)[C@H]6O)CC[C@@]56C[C@@]46CC[C@]3(C)[C@@H]12 (stereo partly specified),inactive
10,c1ccc2n[nH]nc2c1,inactive
11,C/C=C1\CC2C=CC1C2 (stereo unspecified),inactive
12,CCC(O)C(C)(C)C (stereo unspecified),inactive
13,CCOC(=O)OCC,inactive
14,CC(=O)OCc1ccco1,inactive
15,CCCCC(CC)COCC1CO1 (stereo unspecified),inactive
16,ClC/C=C/CCl,inactive
17,N#CCc1ccccc1[N+](=O)[O-],inactive

row,SMILES,Potency
1,Cc1cccc(C)c1[N+](=O)[O-],inactive
2,Cc1ccc2ccccc2c1[N+](=O)[O-],inactive
3,CCCOCC(C)O (stereo unspecified),inactive
4,CSc1ccc(C=O)cc1,inactive
5,CC(O)COC(C)(C)C (stereo unspecified),inactive
6,Fc1ccccc1,inactive
7,NC(=O)NC(N)=O,inactive
8,C=CC(=O)NC(C)C,inactive
9,CCOC(=O)C(C)C(C)=O (stereo unspecified),inactive
10,C=C(C)C1CC=C(C)C(OC(C)=O)C1 (stereo unspecified),inactive
11,O=C(O)c1ccccc1Cl,inactive
12,CCOCCOCC,inactive
13,CCCCCCCCN,inactive
14,C/C=C(/C)C#N,inactive
15,CC(C)(c1cc(Br)c(OCC(Br)CBr)c(Br)c1)c1cc(Br)c(OCC(Br)CBr)c(Br)c1 (stereo unspecified),inactive
16,Cc1cc(C(=O)O)ccc1[N+](=O)[O-],inactive
17,CN(C)CCCNCCCN,inactive

# Assay: Cellular Toxicity (caspase-3) Jurkat (AID 655);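 note: cells exposed to compound for 16 h at 37 °C before reading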; note: potency is the fitted concentration of half-maximal effect
# Settings: Jurkat caspase-3 activation, luminescence; caspase-3 activation: at 92.2 µM (top of the series), DMSO = 0%, tamoxifen = 100%
# In short: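 qHTS in human Jurkat T-cell leukemia line: 16 hr compound treatment at 37 °C, caspase-3/7 activity measured by Caspase-Glo luminescence. AC50 derived from Hill equation.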
SMILES,caspase-3 activation,Potency
CCC1CO1 (stereo unspecified),1.29% (inactive),
O=Nc1ccc(NO)cc1,,31.6 µM (active)
CC(=O)Nc1ccc(C)cc1,1.97% (inactive),
C=Cc1ccccn1,0.756% (inactive),
CCNc1ccccc1,0.137% (inactive),
Cc1ccccc1Br,-0.129% (inactive),
O=C(O)CNC(=O)c1ccc([N+](=O)[O-])cc1,1.61% (inactive),
C=C(C)C(=O)OCC(C)C,0.091% (inactive),
c1ccc2n[nH]nc2c1,1.47% (inactive),
C/C=C1\CC2C=CC1C2 (stereo unspecified),-1.14% (inactive),
CCC(O)C(C)(C)C (stereo unspecified),2.09% (inactive),
CCOC(=O)OCC,0.854% (inactive),
CC(=O)OCc1ccco1,13.6% (inactive),
COc1ccccc1[N+](=O)[O-],10.8% (inactive),
Cc1c(N)cccc1[N+](=O)[O-],2.77% (inactive),
ClC/C=C/CCl,1.47% (inactive),

SMILES,caspase-3 activation,Potency
Cc1cccc(C)c1[N+](=O)[O-],0.339% (inactive),
Cc1ccc2ccccc2c1[N+](=O)[O-],-0.271% (inactive),
CCCOCC(C)O (stereo unspecified),3.45% (inactive),
CC(O)COC(C)(C)C (stereo unspecified),0.633% (inactive),
Fc1ccccc1,0.771% (inactive),
C=CC(=O)NC(C)C,-1.34% (inactive),
CCOC(=O)C(C)C(C)=O (stereo unspecified),3.08% (inactive),
O=C(O)c1ccc(Cl)cc1Cl,-1.11% (inactive),
C=C(C)C1CC=C(C)C(OC(C)=O)C1 (stereo unspecified),0.979% (inactive),
O=C(O)c1ccccc1Cl,-0.163% (inactive),
CCCCCCCCN,1.3% (inactive),
CC(C)=CCC/C(C)=C/C=O,0.822% (inactive),
C/C=C(/C)C#N,1.22% (inactive),
CC(C)(c1cc(Br)c(OCC(Br)CBr)c(Br)c1)c1cc(Br)c(OCC(Br)CBr)c(Br)c1 (stereo unspecified),99.2% (active),
Cc1cc(C(=O)O)ccc1[N+](=O)[O-],-1.06% (inactive),
CN(C)CCCNCCCN,2.48% (inactive),

# Assay: Cellular Toxicity (caspase-3) HUV-EC-C (AID 656);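 note: cells exposed to compound for 16 h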
# Settings: HUV-EC-C cells, caspase-3 activation (apoptosis), vehicle = 0, 100 µM tamoxifen = 100%; series mostly up to 92.2 µM
# In short: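 Concentration-dependent caspase 3/7 induction was assessed in HUV-EC-C cells exposed for 16 hours. Data scaled between DMSO and tamoxifen (100 uM) controls.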
row,SMILES,outcome
1,CCC1CO1 (stereo unspecified),inactive
2,FC(F)(F)c1cccc(Cl)c1,inactive
3,O=Nc1ccc(NO)cc1,inactive
4,CC(=O)Nc1ccc(C)cc1,inactive
5,C=Cc1ccccn1,inactive
6,CCNc1ccccc1,inactive
7,Cc1ccccc1Br,inactive
8,O=C(O)CNC(=O)c1ccc([N+](=O)[O-])cc1,inactive
9,CCCCC/C=C/C=C/C=O,inactive
10,C=C(C)C(=O)OCC(C)C,inactive
11,C[C@@H]1CC2(OC[C@]3(C)O[C@H]23)O[C@H]2C[C@@]3(C)[C@@H]4CC[C@H]5C(C)(C)C(O[C@@H]6OC[C@@H](O)[C@H](O)[C@H]6O)CC[C@@]56C[C@@]46CC[C@]3(C)[C@@H]12 (stereo partly specified),inactive
12,c1ccc2n[nH]nc2c1,inactive
13,C/C=C1\CC2C=CC1C2 (stereo unspecified),inactive
14,CCC(O)C(C)(C)C (stereo unspecified),inactive
15,CCOC(=O)OCC,inactive
16,CC(=O)OCc1ccco1,inactive
17,COc1ccccc1[N+](=O)[O-],inactive
18,CCCCC(CC)COCC1CO1 (stereo unspecified),inactive
19,Cc1c(N)cccc1[N+](=O)[O-],inactive
20,ClC/C=C/CCl,inactive

row,SMILES,outcome
1,N#CCc1ccccc1[N+](=O)[O-],inactive
2,Cc1cccc(C)c1[N+](=O)[O-],inactive
3,Cc1ccc2ccccc2c1[N+](=O)[O-],inactive
4,CCCOCC(C)O (stereo unspecified),inactive
5,CSc1ccc(C=O)cc1,inactive
6,CC(O)COC(C)(C)C (stereo unspecified),inactive
7,Fc1ccccc1,inactive
8,NC(=O)NC(N)=O,inactive
9,C=CC(=O)NC(C)C,inactive
10,CCOC(=O)C(C)C(C)=O (stereo unspecified),inactive
11,O=C(O)c1ccc(Cl)cc1Cl,inactive
12,C=C(C)C1CC=C(C)C(OC(C)=O)C1 (stereo unspecified),inactive
13,O=C(O)c1ccccc1Cl,inactive
14,CCOCCOCC,inactive
15,CCCCCCCCN,inactive
16,CC(C)=CCC/C(C)=C/C=O,inactive
17,C/C=C(/C)C#N,inactive
18,CC(C)(c1cc(Br)c(OCC(Br)CBr)c(Br)c1)c1cc(Br)c(OCC(Br)CBr)c(Br)c1 (stereo unspecified),inactive
19,Cc1cc(C(=O)O)ccc1[N+](=O)[O-],inactive
20,CN(C)CCCNCCCN,inactive
